What all share (format): functional
For test [1], the system named is Plasmodium falciparum. The test is described as follows: GSK_TCMDC: Inhibition of Plasmodium falciparum 3D7 in whole red blood cells, using parasite LDH activity as an index of growth. Test compounds present at 2uM.
Test [2] concerns Plasmodium falciparum. Description: GSK_TCMDC: Inhibition of Plasmodium falciparum Dd2 in whole red blood cells, using parasite LDH activity as an index of growth. Test compounds present at 2uM.
Test [3] has as its system HepG2. Description: GSK_TCMDC: Percent inhibition of human HepG2 cell line. Test compounds present at 10uM.

The values that follow come from ChEMBL document CHEMBL1157539, “Thousands of chemical starting points for antimalarial lead identification” (Nature, 2010).

One may read the Inhibition as how much of the control response was suppressed. The low end stands for a weak effect, the high end for a strong effect.

For `C[C@H](Cc1ccc(OCCCCCCCOc2ccc(C[C@@H](C)NC[C@H](O)c3cccc(Cl)c3)cc2)cc1)NC[C@H](O)c1cccc(Cl)c1.Cl`, the Inhibition turned out to be 99% in test [1], 97% in test [2] and 99% in test [3].
Consider `CCCCOC(=O)C1=C(C)NC2=C(C(=O)CC(c3ccc(OC)c(OC)c3)C2)C1c1ccc(O)cc1` (stereo not given), for which the Inhibition in test [1] was 90%; in test [2] it was 75%; in test [3], 0%.
Consider `CCn1cnc2c(Nc3cccc([N+](=O)[O-])c3)nc(N3CCC(N4CCCCC4)CC3)nc21`, for which the Inhibition is on record as 98% in test [1], 35% in test [2] and 31% in test [3].
The like results for `C=CCn1c(C)cc(C(=O)COc2ccc(S(=O)(=O)N3CCOCC3)cc2[N+](=O)[O-])c1C` were, in that order, 94%, 5% and 0%.
On the same counts, the results for `COc1cccc(C(=O)NC(c2ccc(Cl)cc2Cl)c2cc(Cl)c3cccnc3c2O)c1` (stereo not given) are 100%, 76% and 37%.
The like results for `O=c1cc(NCCCNCc2cc(Cl)cc(Cl)c2OCc2ccc(Cl)cc2)[nH]c2ccccc12` were, in that order, 98%, 53% and 6%.
Turning to `Brc1ccccc1CNc1ccnc(NCCn2ccnc2)n1`, the figures for the Inhibition in test [1], in test [2] and in test [3] were 99%, 33% and 72%, respectively.
`CCCCCCNC(=O)C1Cc2c([nH]c3cc(Cl)ccc23)C2(CCN(Cc3ccccc3)CC2)N1` (stereo not given): the results for the Inhibition in test [1], in test [2] and in test [3] were 90%, 56% and 21%, respectively.
The like results for `CC1=C(C(=O)Nc2cc3cn[nH]c3cc2F)C(c2cccc(O)c2F)CC(=O)N1` (stereo not given) were, in that order, 97%, 98% and 1%.
The like results for `CCOC(=O)/C(=N\OC(C)(C)C(=O)NCc1ccc(O)c(O)c1)c1csc(NC(c2ccccc2)(c2ccccc2)c2ccccc2)n1` were, in that order, 100%, 99% and 13%.
